From PubChem BioAssay come the findings set out here.

The nature of experiment [1]: polyglutamine-triggered caspase-3 activation inhibitors, cell-based (AID 1583). The following applies: polyglutamine-induced caspase-3 activation, cell assay; stronger effect = higher value;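 tested at 10 µM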.
Experiment [2] is described as follows: suppressors of polyQ aggregation in yeast, 75Q-TubU reporter (AID 1593). The following applies: Yeast 75Q polyglutamine aggregation reporter.
Experiment [3] can be described thus: rescue of polyQ-huntingtin neuronal dysfunction in worms, whole organism, C. elegans mechanosensory neurons, N-terminal huntingtin (AID 1599). The following applies: touch response, stronger effect = higher value.
A short description of experiment [4]: inhibitors of mitochondrial cytochrome c release, biochemical, purified mitochondria (AID 1603).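 Further: mouse liver mitochondria challenged with calcium chloride; signal normalized to the plate average as 100%.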 Conditions: stronger effect = lower value.
The nature of experiment [5]: inhibitors of polyQ protein aggregation (AID 1604). Conditions: polyglutamine-induced protein aggregation inhibition assay; stronger effect = higher value; tested at 2.5 µM.
Experiment [6] is described as follows: enhancers of glutamate uptake in motor neurons, MN-1 cell line (AID 1612).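 Further: tested at 1 µM final; 0% = mean of DMSO vehicle wells on each plate; positive means more glutamate uptake than control and negative means less.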 Conditions: MN-1 motor neuron cells, stronger effect = higher value.
Experiment [7] in a line: reducers of polyQ inclusions in PC12 cells, cell-based, NGF-treated PC12, GFPQ80 (AID 1614).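 Further: lower means fewer inclusions and 0 means no inclusions at all.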 Conditions: PC12 NGF-treated GFP-polyQ80 inclusion reduction.
The nature of experiment [8]: suppressors of polyglutamine aggregation in yeast, 75Q-TubH (AID 1616). Conditions: S. cerevisiae 75Q-TubH polyglutamine aggregation suppression; stronger effect = higher value.
A short description of experiment [9]: liver-stage malaria parasite growth inhibition, primary screen, cell-based, HepG2, luciferase luminescence, HepG2 viability (AID 624349; in the data active means parasite load remaining mostly below about 12%, no sharp cut-off; inactive means mostly above about 10%;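 further: 100% = mean of DMSO negative control wells on the same plate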). Conditions: P. berghei liver stage in HepG2, luciferase luminescence, concentration not given here; parasite load remaining: stronger effect = lower value; viability: measured here: HepG2 viability without parasites.
Experiment [10] in a line: differential killing of epithelial or mesenchymal cells, primary screen, imaging, PC-3E GFP, TEM4-18 mCherry, co-culture (AID 1345086).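 On all read-outs here: cells exposed to compound for 72 h before imaging.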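 On red/green cell ratio (normalised): normalised mesenchymal count divided by normalised epithelial count so high means epithelial killing.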 Conditions: imaging cell counts, at 1 µM; for red/green cell ratio (normalised): actives lie on both sides.
Experiment [11] has as its system Aerobactin synthetase IucA (Klebsiella pneumoniae hvKP1). Nature of the experiment: Biochemical IucA enzyme inhibition primary screen of the Spectrum library (AID 1346200; call rule not given here;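 further: 100% = wells without compound and 0% = wells lacking enzyme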). The following applies: malachite green pyrophosphate, A620, at 8 µM, stronger effect = lower value.
Experiment [12] can be described thus: sensitizers of A549 cells to miR-34 induction, primary screen, imaging, A549 dox-inducible miR-34, nuclei and caspase counts (AID 1347080;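 active means compounds whose cell count with miR-34 switched on is under 0.7 times the count with it off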). The following applies: A549 miR-34 inducible, Hoechst nuclei count, 48 h.
The nature of experiment [13]: viability rescue of complex I mutant cybrids, primary screen, cell-based, galactose medium, ATP luminescence (AID 1645843;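 active means z-score of at least 1.8 in each of two replicates, scored against plate mean and spread of sample wells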;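 further: positive z means more ATP and so rescue of galactose-driven cybrid death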). The following applies: complex I mutant cybrid cells, 72 h, stronger effect = higher value.
For experiment [14], the target named is NAD(+) hydrolase SARM1 (Homo sapiens) (UniProt Q6SZW1). The experiment in a line: SARM1 TIR NADase inhibitors, cell lysate, NAD-Glo luminescence (AID 1508614;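 active means compound whose remaining NAD level is above about 45 nM, limit read from the data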). The following applies: SAM-TIR HEK293T lysate NADase, at 1 µM, stronger effect = higher value.
Experiment [15] has as its target Mitogen-activated protein kinase 7 (Homo sapiens) (UniProt Q13164). Nature of the experiment: ERK5 transactivation activators in reporter cells, primary screen, cell-based, HTS (AID 1508626;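 active means luciferase signal above three times the same-plate solvent-only control wells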;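 further: luciferase driven by Gal4-ERK5 fusion binding five Gal4 sites before minimal TATA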). Conditions: HeLa Gal4-ERK5 transactivation, 18 h, at 5 µM, stronger effect = higher value.
Where [16] appears, read: measured here: epithelial PC-3E GFP cell survival.
Where [17] appears, read: measured here: mesenchymal TEM4-18 mCherry cell survival.
Where [18] appears, read: measured here: relative caspase fold change +Dox/-Dox.
Where [19] appears, read: measured here: total cells with miR-34 induction, stronger effect = lower value.
Setting [20] is: measured here: total cells without miR-34 induction.

Each structure is given as a SMILES string. Several values for one entry are separate records, joined by “and”; a condition that tells them apart may be missing. Equal values may be shown once. For part of these data: Results with a measured potency or affinity are listed apart. Activity calls are given as the source filed them.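 How the source made its calls, unless noted: active means compounds killing one labelled cell type while sparing the other, by normalised counts and ratio limits, not self-fluorescent; inactive means the rest.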

Sequence of NAD(+) hydrolase SARM1 (Homo sapiens) (Q6SZW1 whole entry, looked up, the tested form may be a part): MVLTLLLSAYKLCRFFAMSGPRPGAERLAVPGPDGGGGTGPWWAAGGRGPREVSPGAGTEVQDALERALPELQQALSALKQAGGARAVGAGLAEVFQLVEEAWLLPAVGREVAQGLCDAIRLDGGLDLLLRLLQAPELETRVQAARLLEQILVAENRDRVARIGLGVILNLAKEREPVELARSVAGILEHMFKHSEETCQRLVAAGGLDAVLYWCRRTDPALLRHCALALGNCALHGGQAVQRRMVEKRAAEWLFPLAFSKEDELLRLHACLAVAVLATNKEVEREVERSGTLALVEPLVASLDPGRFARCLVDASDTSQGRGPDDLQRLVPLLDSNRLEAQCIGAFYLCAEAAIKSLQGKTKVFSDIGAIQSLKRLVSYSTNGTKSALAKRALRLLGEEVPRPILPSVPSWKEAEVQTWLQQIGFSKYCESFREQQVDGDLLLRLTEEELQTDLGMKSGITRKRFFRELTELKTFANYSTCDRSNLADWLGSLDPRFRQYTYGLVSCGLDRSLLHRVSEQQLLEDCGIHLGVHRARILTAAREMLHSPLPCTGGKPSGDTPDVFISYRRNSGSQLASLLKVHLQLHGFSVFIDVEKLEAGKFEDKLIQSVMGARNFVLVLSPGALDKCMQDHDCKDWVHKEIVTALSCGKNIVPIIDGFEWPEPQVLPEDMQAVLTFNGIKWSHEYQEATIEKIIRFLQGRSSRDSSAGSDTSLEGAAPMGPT
Sequence of Mitogen-activated protein kinase 7 (Homo sapiens) (Q13164 whole entry, looked up, the tested form may be a part): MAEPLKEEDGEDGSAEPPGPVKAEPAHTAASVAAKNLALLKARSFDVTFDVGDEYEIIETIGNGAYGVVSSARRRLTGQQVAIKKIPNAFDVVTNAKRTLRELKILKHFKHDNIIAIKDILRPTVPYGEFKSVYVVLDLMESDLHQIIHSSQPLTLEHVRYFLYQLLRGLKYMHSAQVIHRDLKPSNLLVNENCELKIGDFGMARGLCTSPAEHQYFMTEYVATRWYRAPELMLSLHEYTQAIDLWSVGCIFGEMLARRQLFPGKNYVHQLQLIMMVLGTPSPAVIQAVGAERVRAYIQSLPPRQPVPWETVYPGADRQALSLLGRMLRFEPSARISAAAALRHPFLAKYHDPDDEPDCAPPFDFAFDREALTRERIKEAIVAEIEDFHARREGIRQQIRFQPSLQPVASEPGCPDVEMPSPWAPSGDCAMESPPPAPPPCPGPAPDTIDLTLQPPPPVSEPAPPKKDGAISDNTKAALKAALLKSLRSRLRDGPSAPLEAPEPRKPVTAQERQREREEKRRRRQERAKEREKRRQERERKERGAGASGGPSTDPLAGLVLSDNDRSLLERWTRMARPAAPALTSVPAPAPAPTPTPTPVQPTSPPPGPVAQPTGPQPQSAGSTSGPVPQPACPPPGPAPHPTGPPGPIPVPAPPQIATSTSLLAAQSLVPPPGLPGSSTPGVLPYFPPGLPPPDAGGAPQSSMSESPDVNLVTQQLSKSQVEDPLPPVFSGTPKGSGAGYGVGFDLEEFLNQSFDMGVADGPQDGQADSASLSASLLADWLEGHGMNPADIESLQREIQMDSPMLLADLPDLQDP

As to `C[N+](C)(C)CC(=O)[O-]`, the inhibition in [1] is 4.44%. The compound further showed a score in experiment [2] of 1.09. Besides, in experiment [3], the rescue above control amounted to 5.21. For the same compound, in experiment [4], the cytochrome c release ratio worked out at 1.34. For the same compound, the inhibition of aggregation in [5] was found to be 61.8%. For the same compound, the glutamate uptake change in [6] was found to be 21.6%. The compound further returned an inclusion score in [7] of 2. This compound also showed an aggregation suppression score in experiment [8] of 0.998. In addition, the parasite load remaining in experiment [9] is 57.1% (inactive) and 50.8% (inactive). Moreover, in experiment [9], the viability is 76.9% and 89.4%. For the same compound, the red/green cell ratio (normalised) in experiment [10] is 1.27 (inactive). Further, the values for the normalised cell number in [10] (setting [16]) and in [10] (setting [17]) were 1.09 and 1.39, respectively. Further, in experiment [11], the activity remaining was 124% (inactive). Also, the fold change in [12] (stronger effect = lower value) is 0.862 (inactive); in experiment [12] (setting [18]), 4.05. The cell count in [12] (setting [19]) stood at 11400; in [12] (setting [20]), 13200.

For `C[C@@H]1CC[C@@]2(OC1)OC1C(O)C3C4CC[C@H]5C[C@H](O[C@@H]6O[C@H](CO)[C@H](O[C@@H]7O[C@H](CO)[C@@H](O)[C@H](O[C@@H]8OC[C@@H](O)[C@H](O)[C@H]8O)[C@H]7O[C@@H]7O[C@H](CO)[C@H](O)[C@H](O[C@@H]8O[C@H](CO)[C@@H](O)[C@H](O)[C@H]8O)[C@H]7O)[C@H](O)[C@H]6O)[C@H](O)C[C@]5(C)C4CC[C@]3(C)C1[C@@H]2C` (stereo not given in full), in experiment [10], the red/green cell ratio (normalised) is 0.84 (inactive). For the same compound, the normalised cell number in experiment [10] (setting [16]) worked out at 0.9; in [10] (setting [17]), 0.76. The activity remaining in experiment [11] was 111% (inactive).

As to `C=C1CC2C(CC[C@]3(C)C(=O)CCC23)[C@@]2(C)C=CC(=O)C=C12` (stereo not given in full), the parasite load remaining in experiment [9] is 9.27% (inactive). Further, the viability in experiment [9] was found to be 99%. Further, the red/green cell ratio (normalised) in [10] is 1.16 (inactive). For the same compound, the normalised cell number was 1.01 in experiment [10] (setting [16]) and 1.17 in experiment [10] (setting [17]). Also, in experiment [11], the activity remaining is 121% (inactive). For the same compound, the fold change is 0.911 (inactive) and 0.833 (inactive) in experiment [12] (stronger effect = lower value); 1 and 2.69 in experiment [12] (setting [18]). For the same compound, the cell count in [12] (setting [19]) was 8770 and 9350; in experiment [12] (setting [20]), 9630 and 11200. In addition, in experiment [13], the z-score was -1.42 (inactive).

Take `CNC(C)[C@H](O)c1ccccc1` (stereo not given in full): in experiment [9], the parasite load remaining is 77% (inactive) and the viability amounted to 74.2%. In addition, the red/green cell ratio (normalised) in experiment [10] was 1.42 (inactive). In addition, the normalised cell number in [10] (setting [16]) stood at 0.95. In [10] (setting [17]), this compound registered a normalised cell number of 1.35. Besides, the activity remaining in experiment [11] was 87.2% (inactive). The remaining NAD in [14] was 10 nM (inactive). In addition, in experiment [15], the luciferase signal is 52 AU (inactive).

Regarding `O=C1CC[C@@]2(O)[C@H]3Cc4ccc(O)c5c4C2(CCN3CC2CC2)[C@H]1O5`, the inhibition in [1] is -9.29%. In [2], this compound gave a score of 1.49. Besides, the rescue above control in experiment [3] is -6.2. In addition, the cytochrome c release ratio in experiment [4] was found to be 1.27. In experiment [5], this compound registered an inhibition of aggregation of 61.5%. For the same compound, the glutamate uptake change in experiment [6] worked out at 10.7%. This compound also registered an inclusion score in experiment [7] of 2. In experiment [8], this compound had an aggregation suppression score of 1.53. In addition, the parasite load remaining in experiment [9] is 70.5% (inactive) and 73.3% (inactive). In addition, in [9], the viability was 84.7% and 132%. In addition, the red/green cell ratio (normalised) in experiment [10] was 1.24 (inactive). In addition, the normalised cell number stood at 1.01 in experiment [10] (setting [16]) and 1.26 in [10] (setting [17]). In addition, the activity remaining in experiment [11] is 104% (inactive). Besides, the fold change in experiment [12] (stronger effect = lower value) is 0.853 (inactive); in [12] (setting [18]), 4.3. The values for the cell count in [12] (setting [19]) and in experiment [12] (setting [20]) were 11500 and 13400, respectively.

With `Cc1c(O)c(O)cc2c1CC=C1[C@@]2(C)CC[C@@]2(C)C3C[C@](C)(C(=O)O)CC[C@]3(C)CC[C@]12C` (stereo not given in full), the red/green cell ratio (normalised) in [10] was 0.65 (inactive). In addition, the normalised cell number was 0.64 in experiment [10] (setting [16]) and 0.41 in [10] (setting [17]). Also, in [11], the activity remaining was 103% (inactive).

For `CC1(C)C(=O)C=C[C@@]2(C)C1=C(O)C(=O)[C@]1(C)C2CC[C@@]2(C)[C@H](c3ccoc3)C[C@H]3O[C@]321` (stereo not given in full), in experiment [10], the red/green cell ratio (normalised) is 1.22 (inactive). Moreover, the results for the normalised cell number in experiment [10] (setting [16]) and in experiment [10] (setting [17]) were 0.97 and 1.19, respectively. The activity remaining in [11] is 116% (inactive).

For `CN1C2C[C@H](OC(=O)[C@H](CO)c3ccccc3)C[C@H]1[C@@H](O)C2`, the red/green cell ratio (normalised) in [10] is 0.94 (inactive). Also, the results for the normalised cell number in experiment [10] (setting [16]) and in experiment [10] (setting [17]) were 1.1 and 1.03, respectively. Also, in experiment [11], the activity remaining is 109% (inactive). Also, the fold change in experiment [12] (stronger effect = lower value) is 0.908 (inactive); in experiment [12] (setting [18]), 0.859. The cell count in experiment [12] (setting [19]) was 8730; in experiment [12] (setting [20]) it was 9620.
